Molecules are shown by their SMILES. The campaign covered roughly 310,000 compounds. About 14,000 (4.5%) showed an effect of 50% or more. Effects have a minus sign here. The list comes from a sample in which strong results are over-represented; it also holds similar structures and randomly drawn compounds.
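Also: peak tail current of the secondary pulse compared with the same well before compound.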

The target of this experiment is human ether-à-go-go-related gene (hERG) potassium channel (human, UniProt Q12809). The experiment can be described thus: primary screen, population patch clamp on CHO cells stably expressing hERG; higher = less effect of the substance.
Sequence of human ether-à-go-go-related gene (hERG) potassium channel (Q12809 whole entry, looked up): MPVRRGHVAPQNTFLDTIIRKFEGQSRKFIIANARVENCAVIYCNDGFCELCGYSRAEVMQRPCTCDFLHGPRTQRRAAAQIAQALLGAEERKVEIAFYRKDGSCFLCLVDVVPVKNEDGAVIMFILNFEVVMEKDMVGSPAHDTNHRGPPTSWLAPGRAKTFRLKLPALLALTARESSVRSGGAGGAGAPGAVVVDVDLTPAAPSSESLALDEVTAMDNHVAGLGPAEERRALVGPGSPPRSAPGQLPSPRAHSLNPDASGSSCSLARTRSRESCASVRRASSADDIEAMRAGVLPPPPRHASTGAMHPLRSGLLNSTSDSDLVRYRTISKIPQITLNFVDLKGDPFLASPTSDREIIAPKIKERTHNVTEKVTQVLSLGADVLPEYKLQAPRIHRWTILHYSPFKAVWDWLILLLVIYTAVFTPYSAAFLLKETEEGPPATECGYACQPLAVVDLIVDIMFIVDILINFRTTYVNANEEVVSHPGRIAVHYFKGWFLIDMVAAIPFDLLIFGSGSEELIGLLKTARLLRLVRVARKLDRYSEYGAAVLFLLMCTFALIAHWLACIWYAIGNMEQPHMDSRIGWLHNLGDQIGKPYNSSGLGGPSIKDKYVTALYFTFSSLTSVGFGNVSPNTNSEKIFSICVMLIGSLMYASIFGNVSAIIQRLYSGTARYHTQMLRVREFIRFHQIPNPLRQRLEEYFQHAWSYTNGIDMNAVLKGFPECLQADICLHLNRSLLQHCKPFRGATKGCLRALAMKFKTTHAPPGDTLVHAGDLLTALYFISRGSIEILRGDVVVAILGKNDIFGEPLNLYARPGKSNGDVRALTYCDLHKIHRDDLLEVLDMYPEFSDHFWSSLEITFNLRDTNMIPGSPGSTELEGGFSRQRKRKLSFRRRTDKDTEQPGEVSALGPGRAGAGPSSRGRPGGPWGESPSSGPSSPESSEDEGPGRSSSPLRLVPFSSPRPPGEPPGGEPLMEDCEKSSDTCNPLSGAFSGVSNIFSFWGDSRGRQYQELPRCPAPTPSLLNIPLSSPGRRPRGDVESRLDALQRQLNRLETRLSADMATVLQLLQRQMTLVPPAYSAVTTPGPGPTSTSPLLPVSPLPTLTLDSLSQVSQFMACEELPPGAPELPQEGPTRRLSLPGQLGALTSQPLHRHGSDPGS
As for `CN(NC(=O)COc1ccccc1)C1=NS(=O)(=O)c2ccccc21`, the “hERG current change (%, negative = inhibition) at 10uM” value is given as 26.1%.

With `O=C(/C=C/c1ccco1)Nc1sc2c(c1C(=O)O)CCC2`, the “hERG current change (%, negative = inhibition) at 10uM” value is -2.95%.

Consider `O=C(NCCN1CCOCC1)c1cc(Sc2ccc(F)cc2F)nc2ccccc12`, for which the “hERG current change (%, negative = inhibition) at 10uM” value is recorded as -42.8%.

As for `COCCOc1ccc(C(F)(F)F)cc1NC(=O)c1ccccc1`, the “hERG current change (%, negative = inhibition) at 10uM” value is -10.9%.

As to `COc1ccc(NC(=O)CSc2nc3ccccc3c(=O)n2CCC(=O)N2CCCCC2)cc1`, the “hERG current change (%, negative = inhibition) at 10uM” value is recorded as -69.2%.

For the molecule `CCCC(=O)N/C(N)=N/c1nc(C)c2cc(C)ccc2n1`, the “hERG current change (%, negative = inhibition) at 10uM” value is listed as -23.8%.

In the case of `CN(C)/C=C/C(=O)c1ccc(N2CCN(c3ncc(C(F)(F)F)cc3Cl)CC2)cc1`, the “hERG current change (%, negative = inhibition) at 10uM” value is -6.08%.

With `CCOc1ccc(NC(=O)C2C3C=CC4(O3)C2C(=O)N(Cc2cccnc2)C4C(=O)NC2CCCCC2)cc1` (stereo not drawn), the “hERG current change (%, negative = inhibition) at 10uM” value was determined as 16%.

`Cc1csc(NC(=O)CSc2nncc(=O)n2N)n1`: the “hERG current change (%, negative = inhibition) at 10uM” value is given as 19%.

Turning to `Cc1cc(-c2ccccc2)cc(-c2ccccc2)[n+]1C.[Cl-]`, the “hERG current change (%, negative = inhibition) at 10uM” value is listed as -13.6%.

Consider `O=C(CCc1nc2ccccc2c(=O)[nH]1)N1CCN(S(=O)(=O)c2ccccc2Br)CC1`, for which the “hERG current change (%, negative = inhibition) at 10uM” value is reported as -51.3%.

On to `Cc1ccnc(NC(=O)c2ccc(Cl)c(NC(=O)C(C)Oc3ccccc3)c2)c1` (stereo not drawn), for which the “hERG current change (%, negative = inhibition) at 10uM” value is given as 1.41%.

For `CC(C)CC1Nc2ccc(C(=O)NCCCN3CCCCC3C)cc2NC1=O` (stereo not drawn), the “hERG current change (%, negative = inhibition) at 10uM” value is listed as 3.4%.

`CCOC(=O)C1CCN(C(C)C(=O)c2c[nH]c3ccccc23)CC1` (stereo not drawn): the “hERG current change (%, negative = inhibition) at 10uM” value is given as -42.2%.

As to `COc1ccccc1/C=N/Nc1nc(C)c(C(C)=O)s1`, the “hERG current change (%, negative = inhibition) at 10uM” value is recorded as 5%.

As to `Cc1ccc(-c2nc(C#N)c(N3CCC(C)CC3)o2)cc1`, the “hERG current change (%, negative = inhibition) at 10uM” value is 17.5%.

As for `NC(=O)C1CCN(Cc2nc(-c3ccccc3)no2)CC1`, the “hERG current change (%, negative = inhibition) at 10uM” value was -14.1%.

Regarding `CCOC(=O)CSC1=NC(=O)/C(=C\c2ccc(OC(C)=O)cc2)S1`, the “hERG current change (%, negative = inhibition) at 10uM” value was 13.1%.

In the case of `c1ccc(C[C@H]2CN=C(Nc3ccccc3)N2CCC2CCCC2)cc1`, the “hERG current change (%, negative = inhibition) at 10uM” value is given as -70.4%.

Take `CC(C)[C@H]1CN(C)CCN1Cc1cn(C)nc1-c1cccc(Cl)c1`: the “hERG current change (%, negative = inhibition) at 10uM” value stood at -27%.

On to `O=C(NCCCCc1ccccc1)c1cccc(Br)c1`, for which the “hERG current change (%, negative = inhibition) at 10uM” value is reported as -3.79%.

Regarding `COc1cccc(C(=O)OCCN2CCOCC2)c1.Cl`, the “hERG current change (%, negative = inhibition) at 10uM” value is listed as 6.33%.

`Cc1c(NC(=O)CN2CCN(c3ccccc3)CC2)c(=O)n(-c2ccccc2)n1C`: the “hERG current change (%, negative = inhibition) at 10uM” value is on record as 9.86%.

As for `CCCCn1c(N)c(N(CCC(C)C)C(=O)c2ccc([N+](=O)[O-])s2)c(=O)[nH]c1=O`, the “hERG current change (%, negative = inhibition) at 10uM” value was -51.1%.

In the case of `COc1cccc(NC(=O)CCc2nnc3ccc(N4CCN(c5cccc(OC)c5)CC4)nn23)c1`, the “hERG current change (%, negative = inhibition) at 10uM” value is 13.6%.

Consider `COc1ccc(/C=C(/NC(=O)c2ccccc2)C(=O)N2CCC(C)CC2)cc1`, for which the “hERG current change (%, negative = inhibition) at 10uM” value was -38.4%.

On to `COc1ccc(NC(=O)N(Cc2cc3cc(OC)ccc3[nH]c2=O)CC2CCCO2)cc1` (stereo not drawn), for which the “hERG current change (%, negative = inhibition) at 10uM” value was found to be -31.6%.

For `CCOC(=O)c1c(NC(=O)C(NCCN(C)C)c2ccccc2)sc2c1CCCC2` (stereo not drawn), the “hERG current change (%, negative = inhibition) at 10uM” value is -73.2%.

Regarding `Cc1ccnc(N2CCC(C(=O)NNC(=O)COc3cccc4ccccc34)CC2)n1`, the “hERG current change (%, negative = inhibition) at 10uM” value is on record as 11.2%.

Regarding `CCC(=O)c1ccc(OCC(O)CN2CCN(c3ccccn3)CC2)cc1` (stereo not drawn), the “hERG current change (%, negative = inhibition) at 10uM” value was determined as -34%.

Turning to `C=C(C)C1CC=C(CN2CCC(O)CC2)CC1` (stereo not drawn), the “hERG current change (%, negative = inhibition) at 10uM” value is on record as -6.28%.

Consider `CC(C)CNC(=O)CSc1n[nH]c(=O)n1CCc1ccccc1`, for which the “hERG current change (%, negative = inhibition) at 10uM” value turned out to be 22.1%.

On to `Cc1ccc2c(C(=O)N3CCN(c4ccccc4)CC3)cc(-c3cccnc3)nc2c1C`, for which the “hERG current change (%, negative = inhibition) at 10uM” value is recorded as 4.03%.

As to `C/C(=N/NC(=O)c1ccncc1)c1ccc2c(c1)OCO2`, the “hERG current change (%, negative = inhibition) at 10uM” value is 13.8%.

For the molecule `COc1ccccc1C(=O)N/C(=C/c1ccc(Br)cc1)C(=O)NCC(=O)O`, the “hERG current change (%, negative = inhibition) at 10uM” value worked out at -8.44%.

With `O=[N+]([O-])c1ccc(Cc2nnc(-c3ccccc3Cl)o2)cc1`, the “hERG current change (%, negative = inhibition) at 10uM” value is given as -15.5%.

For `O=C(NCCN1CCN(C(=O)c2cc3ccccc3oc2=O)CC1)c1cc2ccccc2oc1=O`, the “hERG current change (%, negative = inhibition) at 10uM” value is given as -15.9%.

With `Cc1cccc(CSc2nc3nc(C)cc(C)n3n2)c1`, the “hERG current change (%, negative = inhibition) at 10uM” value amounted to -27.9%.

As to `O=C(COC(=O)C1CCN(C(=O)c2ccc(Cl)cc2)CC1)Nc1ccccc1F`, the “hERG current change (%, negative = inhibition) at 10uM” value was -56.9%.

With `CCOc1cccc(OCCOCCN2CCCC2)c1`, the “hERG current change (%, negative = inhibition) at 10uM” value was -10.1%.

On to `O=C1CC(c2ccccc2)CC(O)=C1C=NCCN1CCN(C(=O)Cc2ccccc2)CC1` (stereo not drawn), for which the “hERG current change (%, negative = inhibition) at 10uM” value is reported as -53%.

`COc1ccc(-n2c(=O)c(NC(=O)c3ccccc3)c3n(c2=S)CCCCC3)cc1`: the “hERG current change (%, negative = inhibition) at 10uM” value was -3.03%.

With `Cc1ccc(C(=O)N/C(=C\c2ccc(-c3cc(Cl)ccc3Cl)o2)C(=O)NCc2cccnc2)cc1`, the “hERG current change (%, negative = inhibition) at 10uM” value is on record as 2.81%.

On to `O=C(COC(=O)C1CSC2(c3ccc(F)cc3)CCC(=O)N12)NC(=O)NC1CCCC1` (stereo not drawn), for which the “hERG current change (%, negative = inhibition) at 10uM” value is reported as -4.24%.

In the case of `CCOc1ccc(NC(=O)c2c(NC(=O)CNCCN3CCOCC3)sc3c2CCC3)cc1`, the “hERG current change (%, negative = inhibition) at 10uM” value is listed as -69.3%.

Values taken from paper PMC4336329 (PLoS ONE, 2015).
